# Reference: ChEMBL document CHEMBL1961873, “Compounds: GSK PKIS; Assays: Nanosyn kinase panel” (2012)
# How the values were obtained:
# [1] = system: Proto-oncogene tyrosine-protein kinase receptor Ret (Homo sapiens), P07949 [Y791F]; conditions: at 1 µM
# [2] = biological target: Macrophage-stimulating protein receptor (Homo sapiens) (UniProt Q04912); conditions: at 0.1 µM
# [3] = biological target: Macrophage-stimulating protein receptor (Homo sapiens) (UniProt Q04912); conditions: at 1 µM
# [4] = biological target: Proto-oncogene tyrosine-protein kinase ROS (Homo sapiens) (UniProt P08922); conditions: at 0.1 µM
# [5] = biological target: Proto-oncogene tyrosine-protein kinase ROS (Homo sapiens) (UniProt P08922); conditions: at 1 µM
# [6] = biological target: Proto-oncogene tyrosine-protein kinase Src (Homo sapiens) (UniProt P12931); conditions: at 0.1 µM
# [7] = biological target: Proto-oncogene tyrosine-protein kinase Src (Homo sapiens) (UniProt P12931); conditions: at 1 µM
# [8] = biological target: Tyrosine-protein kinase Srms (Homo sapiens) (UniProt Q9H3Y6); conditions: at 0.1 µM
# [9] = biological target: Tyrosine-protein kinase Srms (Homo sapiens) (UniProt Q9H3Y6); conditions: at 1 µM
# [10] = biological target: Tyrosine-protein kinase SYK (Homo sapiens) (UniProt P43405); conditions: at 0.1 µM
# [11] = biological target: Tyrosine-protein kinase SYK (Homo sapiens) (UniProt P43405); conditions: at 1 µM
# [12] = biological target: T1, Tyrosine-protein kinase Tec (Homo sapiens) (UniProt P42680); conditions: at 0.1 µM
# T1 sequence (whole entry): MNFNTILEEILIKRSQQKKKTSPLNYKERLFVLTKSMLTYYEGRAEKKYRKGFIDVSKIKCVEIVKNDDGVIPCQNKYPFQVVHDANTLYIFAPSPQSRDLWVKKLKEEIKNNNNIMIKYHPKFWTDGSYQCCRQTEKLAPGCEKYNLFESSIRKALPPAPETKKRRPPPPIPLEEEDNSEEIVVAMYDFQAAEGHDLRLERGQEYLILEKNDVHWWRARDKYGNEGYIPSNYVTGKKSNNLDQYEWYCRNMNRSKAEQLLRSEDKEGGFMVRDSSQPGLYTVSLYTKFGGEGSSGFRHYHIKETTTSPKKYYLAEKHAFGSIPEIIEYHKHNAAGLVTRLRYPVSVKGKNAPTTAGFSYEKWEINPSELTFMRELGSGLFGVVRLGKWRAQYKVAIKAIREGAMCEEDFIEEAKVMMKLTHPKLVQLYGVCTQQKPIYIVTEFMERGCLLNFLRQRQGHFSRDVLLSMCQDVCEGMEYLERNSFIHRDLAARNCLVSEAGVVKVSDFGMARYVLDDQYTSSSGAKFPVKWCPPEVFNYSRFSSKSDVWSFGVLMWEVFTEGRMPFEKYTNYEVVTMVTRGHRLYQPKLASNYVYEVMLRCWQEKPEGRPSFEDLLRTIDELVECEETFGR
# [13] = biological target: T1, Tyrosine-protein kinase Tec (Homo sapiens); conditions: at 1 µM
# [14] = biological target: Angiopoietin-1 receptor (Homo sapiens) (UniProt Q02763); conditions: at 0.1 µM
# [15] = biological target: Angiopoietin-1 receptor (Homo sapiens) (UniProt Q02763); conditions: at 1 µM
# [16] = biological target: T2, Non-receptor tyrosine-protein kinase TNK1 (Homo sapiens) (UniProt Q13470); conditions: at 0.1 µM
# T2 sequence (whole entry): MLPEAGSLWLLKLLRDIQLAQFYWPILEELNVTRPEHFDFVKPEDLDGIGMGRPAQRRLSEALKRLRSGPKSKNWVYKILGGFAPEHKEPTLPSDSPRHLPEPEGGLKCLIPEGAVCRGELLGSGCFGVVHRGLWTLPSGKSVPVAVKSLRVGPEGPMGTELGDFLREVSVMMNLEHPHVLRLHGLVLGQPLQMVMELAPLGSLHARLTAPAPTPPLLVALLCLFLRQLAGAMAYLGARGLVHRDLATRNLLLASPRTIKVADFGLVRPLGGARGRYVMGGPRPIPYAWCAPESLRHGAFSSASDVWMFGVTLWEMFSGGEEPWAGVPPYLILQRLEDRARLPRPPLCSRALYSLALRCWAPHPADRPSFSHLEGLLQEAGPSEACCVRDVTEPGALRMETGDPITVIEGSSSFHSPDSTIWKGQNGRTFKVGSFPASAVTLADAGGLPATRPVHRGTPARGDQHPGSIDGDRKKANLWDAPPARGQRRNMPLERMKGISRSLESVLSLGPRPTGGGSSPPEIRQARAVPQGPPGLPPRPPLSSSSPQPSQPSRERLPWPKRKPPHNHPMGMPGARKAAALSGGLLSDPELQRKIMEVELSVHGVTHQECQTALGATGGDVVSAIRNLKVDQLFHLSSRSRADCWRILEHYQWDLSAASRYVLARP
# [17] = biological target: T2, Non-receptor tyrosine-protein kinase TNK1 (Homo sapiens); conditions: at 1 µM
# [18] = biological target: Activated CDC42 kinase 1 (Homo sapiens) (UniProt Q07912); conditions: at 0.1 µM
# [19] = biological target: Activated CDC42 kinase 1 (Homo sapiens) (UniProt Q07912); conditions: at 1 µM
# [20] = biological target: High affinity nerve growth factor receptor (Homo sapiens) (UniProt P04629); conditions: at 0.1 µM;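 note: each value is a mean of replicate percent inhibition readings against TRKA kinase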
# Chain of Activated CDC42 kinase 1 (Homo sapiens) (Q07912 whole entry, looked up): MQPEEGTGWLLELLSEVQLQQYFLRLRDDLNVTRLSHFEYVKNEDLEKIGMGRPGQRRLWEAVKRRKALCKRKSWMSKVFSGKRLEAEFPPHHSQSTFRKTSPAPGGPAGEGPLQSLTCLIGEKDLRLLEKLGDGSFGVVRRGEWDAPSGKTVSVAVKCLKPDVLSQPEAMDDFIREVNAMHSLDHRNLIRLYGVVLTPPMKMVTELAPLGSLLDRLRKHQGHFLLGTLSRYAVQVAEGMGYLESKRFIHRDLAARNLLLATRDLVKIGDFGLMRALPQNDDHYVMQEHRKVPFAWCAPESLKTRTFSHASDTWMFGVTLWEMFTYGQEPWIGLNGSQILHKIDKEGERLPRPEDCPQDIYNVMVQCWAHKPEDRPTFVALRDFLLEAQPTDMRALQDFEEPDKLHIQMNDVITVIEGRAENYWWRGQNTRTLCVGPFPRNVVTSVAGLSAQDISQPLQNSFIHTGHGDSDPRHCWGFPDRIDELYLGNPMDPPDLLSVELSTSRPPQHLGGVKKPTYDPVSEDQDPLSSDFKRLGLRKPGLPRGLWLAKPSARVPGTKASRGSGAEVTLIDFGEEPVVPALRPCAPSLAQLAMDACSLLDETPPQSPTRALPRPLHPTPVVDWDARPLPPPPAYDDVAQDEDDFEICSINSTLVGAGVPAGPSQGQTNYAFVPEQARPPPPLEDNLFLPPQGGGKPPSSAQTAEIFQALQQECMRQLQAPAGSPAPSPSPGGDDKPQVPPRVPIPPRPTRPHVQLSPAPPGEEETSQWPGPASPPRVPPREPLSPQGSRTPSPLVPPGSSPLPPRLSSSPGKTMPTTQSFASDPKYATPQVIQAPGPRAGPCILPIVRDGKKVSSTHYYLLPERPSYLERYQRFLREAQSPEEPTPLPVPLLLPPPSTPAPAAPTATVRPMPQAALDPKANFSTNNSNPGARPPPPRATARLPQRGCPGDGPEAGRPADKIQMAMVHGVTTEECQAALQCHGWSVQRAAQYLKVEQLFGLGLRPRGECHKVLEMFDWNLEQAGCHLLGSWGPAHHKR
# Chain of Angiopoietin-1 receptor (Homo sapiens) (Q02763 whole entry): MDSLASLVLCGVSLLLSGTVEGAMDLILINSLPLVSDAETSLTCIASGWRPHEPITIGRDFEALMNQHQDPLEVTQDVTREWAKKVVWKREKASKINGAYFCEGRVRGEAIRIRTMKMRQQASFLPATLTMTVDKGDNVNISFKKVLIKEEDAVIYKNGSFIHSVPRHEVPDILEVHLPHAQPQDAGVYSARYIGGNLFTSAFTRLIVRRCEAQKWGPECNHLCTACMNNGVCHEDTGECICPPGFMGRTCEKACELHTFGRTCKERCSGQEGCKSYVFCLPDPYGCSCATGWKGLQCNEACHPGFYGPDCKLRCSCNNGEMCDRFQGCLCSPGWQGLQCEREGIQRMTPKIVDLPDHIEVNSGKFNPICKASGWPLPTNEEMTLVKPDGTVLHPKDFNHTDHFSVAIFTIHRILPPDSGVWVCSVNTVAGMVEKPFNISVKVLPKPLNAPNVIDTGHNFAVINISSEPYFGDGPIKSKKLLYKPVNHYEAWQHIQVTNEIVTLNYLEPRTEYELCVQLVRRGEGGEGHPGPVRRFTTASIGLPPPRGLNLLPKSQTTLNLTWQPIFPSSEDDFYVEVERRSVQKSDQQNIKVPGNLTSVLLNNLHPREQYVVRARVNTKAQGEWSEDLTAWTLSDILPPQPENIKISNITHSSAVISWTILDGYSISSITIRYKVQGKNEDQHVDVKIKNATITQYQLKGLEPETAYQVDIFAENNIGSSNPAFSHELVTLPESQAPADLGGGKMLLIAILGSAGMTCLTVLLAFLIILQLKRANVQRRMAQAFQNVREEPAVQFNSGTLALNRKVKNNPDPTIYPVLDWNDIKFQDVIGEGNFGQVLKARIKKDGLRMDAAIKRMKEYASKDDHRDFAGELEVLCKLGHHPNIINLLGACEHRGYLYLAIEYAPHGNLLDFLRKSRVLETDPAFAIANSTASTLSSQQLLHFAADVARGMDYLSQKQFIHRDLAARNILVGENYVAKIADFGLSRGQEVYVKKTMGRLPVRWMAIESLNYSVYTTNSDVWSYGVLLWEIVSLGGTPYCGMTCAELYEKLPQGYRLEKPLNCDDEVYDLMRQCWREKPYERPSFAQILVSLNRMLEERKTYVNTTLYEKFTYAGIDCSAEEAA
# Chain of Macrophage-stimulating protein receptor (Homo sapiens) (Q04912 25-304 limits assumed): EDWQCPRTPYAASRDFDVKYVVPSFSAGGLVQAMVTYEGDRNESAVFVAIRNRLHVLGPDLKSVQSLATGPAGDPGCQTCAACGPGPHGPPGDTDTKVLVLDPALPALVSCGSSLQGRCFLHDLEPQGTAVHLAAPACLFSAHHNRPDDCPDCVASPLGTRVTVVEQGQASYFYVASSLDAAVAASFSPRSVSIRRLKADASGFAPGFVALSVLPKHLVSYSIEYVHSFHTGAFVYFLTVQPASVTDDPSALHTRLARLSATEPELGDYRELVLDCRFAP
# Chain of Macrophage-stimulating protein receptor (Homo sapiens) (Q04912 310-1400 limits assumed): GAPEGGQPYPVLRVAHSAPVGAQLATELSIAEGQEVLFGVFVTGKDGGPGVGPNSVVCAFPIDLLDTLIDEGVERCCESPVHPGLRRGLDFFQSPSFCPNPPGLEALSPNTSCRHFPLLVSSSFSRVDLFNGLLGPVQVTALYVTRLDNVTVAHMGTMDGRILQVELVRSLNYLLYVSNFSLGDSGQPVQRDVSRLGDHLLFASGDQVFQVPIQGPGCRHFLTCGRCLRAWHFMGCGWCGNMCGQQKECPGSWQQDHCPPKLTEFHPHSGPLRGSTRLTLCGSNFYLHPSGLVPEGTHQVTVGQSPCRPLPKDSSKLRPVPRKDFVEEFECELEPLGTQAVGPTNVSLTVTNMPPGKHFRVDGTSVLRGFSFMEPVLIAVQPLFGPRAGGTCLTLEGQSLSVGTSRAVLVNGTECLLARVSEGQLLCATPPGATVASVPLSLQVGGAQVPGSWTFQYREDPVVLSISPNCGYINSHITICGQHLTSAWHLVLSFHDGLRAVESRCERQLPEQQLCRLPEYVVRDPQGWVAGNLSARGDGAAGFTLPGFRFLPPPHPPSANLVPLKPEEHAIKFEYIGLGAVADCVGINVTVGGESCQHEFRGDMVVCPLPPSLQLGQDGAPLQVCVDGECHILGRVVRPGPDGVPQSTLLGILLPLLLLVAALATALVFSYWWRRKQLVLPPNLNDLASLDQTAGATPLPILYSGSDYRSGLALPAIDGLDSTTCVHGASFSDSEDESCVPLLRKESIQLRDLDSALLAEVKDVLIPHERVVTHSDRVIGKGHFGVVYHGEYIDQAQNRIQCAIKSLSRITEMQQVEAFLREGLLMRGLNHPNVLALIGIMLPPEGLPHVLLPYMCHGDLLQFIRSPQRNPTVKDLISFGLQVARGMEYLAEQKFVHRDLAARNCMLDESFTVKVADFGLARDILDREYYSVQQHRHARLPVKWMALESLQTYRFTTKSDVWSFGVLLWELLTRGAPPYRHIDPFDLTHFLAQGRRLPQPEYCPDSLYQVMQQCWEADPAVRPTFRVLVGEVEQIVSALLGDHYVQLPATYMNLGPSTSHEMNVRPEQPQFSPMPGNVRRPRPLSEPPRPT
# Chain of Tyrosine-protein kinase Srms (Homo sapiens) (Q9H3Y6 whole entry): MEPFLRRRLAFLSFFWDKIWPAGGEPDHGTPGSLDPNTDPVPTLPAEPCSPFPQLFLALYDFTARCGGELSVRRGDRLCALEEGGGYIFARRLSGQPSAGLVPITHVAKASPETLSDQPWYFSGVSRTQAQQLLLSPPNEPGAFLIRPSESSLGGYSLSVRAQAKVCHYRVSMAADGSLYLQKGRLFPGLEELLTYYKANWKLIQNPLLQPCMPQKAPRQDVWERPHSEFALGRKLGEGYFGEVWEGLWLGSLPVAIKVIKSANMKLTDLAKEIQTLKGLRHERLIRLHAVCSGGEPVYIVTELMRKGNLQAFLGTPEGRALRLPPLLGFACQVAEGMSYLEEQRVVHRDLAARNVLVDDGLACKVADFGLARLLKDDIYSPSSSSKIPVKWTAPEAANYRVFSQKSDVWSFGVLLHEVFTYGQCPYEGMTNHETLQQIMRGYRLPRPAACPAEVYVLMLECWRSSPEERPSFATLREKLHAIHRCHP
# Chain of Proto-oncogene tyrosine-protein kinase Src (Homo sapiens) (P12931 2-536 limits assumed): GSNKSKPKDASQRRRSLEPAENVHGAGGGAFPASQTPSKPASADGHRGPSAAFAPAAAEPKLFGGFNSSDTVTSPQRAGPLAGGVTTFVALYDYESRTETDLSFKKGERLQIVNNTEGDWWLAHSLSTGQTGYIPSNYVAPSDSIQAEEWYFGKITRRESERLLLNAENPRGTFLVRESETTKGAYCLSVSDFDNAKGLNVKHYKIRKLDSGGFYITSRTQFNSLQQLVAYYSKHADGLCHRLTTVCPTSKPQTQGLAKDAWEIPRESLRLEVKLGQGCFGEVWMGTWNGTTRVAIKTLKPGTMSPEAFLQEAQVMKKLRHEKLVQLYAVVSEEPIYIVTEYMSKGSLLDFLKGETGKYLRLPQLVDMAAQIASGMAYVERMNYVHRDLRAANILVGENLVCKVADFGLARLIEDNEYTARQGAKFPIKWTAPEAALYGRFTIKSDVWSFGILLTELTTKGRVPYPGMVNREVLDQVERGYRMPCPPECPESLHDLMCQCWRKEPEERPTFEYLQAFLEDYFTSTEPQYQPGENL
SMILES,inhibition [1] [%],inhibition [2] [%],inhibition [3] [%],inhibition [4] [%],inhibition [5] [%],inhibition [6] [%],inhibition [7] [%],inhibition [8] [%],inhibition [9] [%],inhibition [10] [%],inhibition [11] [%],inhibition [12] [%],inhibition [13] [%],inhibition [14] [%],inhibition [15] [%],inhibition [16] [%],inhibition [17] [%],inhibition [18] [%],inhibition [19] [%],inhibition [20] [%]
COC(=O)c1sc(-n2cnc3cc(OC)c(OC)cc32)cc1OCc1ccccc1C(F)(F)F,52.3,0.58,1.46,6.32,12.3,1.51,24.7,-2.13,-3.45,-5.15,1.09,3.18,6.98,4.13,14.3,8.49,4.49,0.92,5.56,3.76
CC1=C(C(=O)Nc2cc(Cl)c3[nH]ncc3c2)C(c2ccc(C(F)(F)F)cc2)CC(=O)N1 (stereo not given),18.1,13.4,11.4,4.57,6.5,1.84,30.8,-1.35,3.11,-2.63,1.05,3.36,6.05,4.83,5.04,4.45,3.87,0.65,2.37,3.77
COc1cc2ncn(-c3cc(OCc4ccccc4C(F)(F)F)c(C(=O)N(C)C)s3)c2cc1OC,23.4,1.82,-1.06,1.8,2.67,0.91,3.6,1.16,1.35,4.44,1.81,0.84,2.14,1.94,3.94,8.67,48.7,0.68,7.7,1.49
Cc1ccc2c(-c3ccnc(Nc4ccccc4)n3)c(-c3ccc(F)cc3)nn2n1,50.7,0.11,3.58,2.77,5.97,15.3,63.2,1.58,9.73,-2.66,-4.62,10.6,38.1,3.44,17.5,3.52,14.2,1.74,7.9,9
Cc1cccc2c1NC(=O)/C2=N\Nc1ccc(S(N)(=O)=O)cc1,18.8,4.93,2.48,2.26,1.51,4.47,6.45,-0.7,-2.11,3.45,-1.74,5.22,7.22,1.65,1.24,2.15,5.82,1.06,1.59,4.96
CNC(=O)c1cc(-c2ccc(F)cc2)cc(-c2ccc(S(=O)(=O)N3CCCC3)cc2)c1N,2.82,1.89,4.58,4.64,6.55,5.46,6.17,2.11,-2.91,-0.29,0.73,2.93,3.29,2.3,2.3,2.65,2.41,0.47,1.54,1.97
CC(=O)Nc1cccc(C#Cc2cncnc2Nc2ccc(OCc3cccc(F)c3)c(Cl)c2)c1,13.3,0.77,4.22,7.46,12.2,10.8,6.18,2.87,0.23,3.21,0.71,5.52,8.88,1.44,7.33,0.67,1.04,1.8,5.63,0.89
CN(C)CCOc1ccc(-c2nc(-c3ccncc3)c(-c3ccc4c(c3)CC/C4=N\O)[nH]2)cc1,20.2,-1.14,7.41,3.61,5.38,0.25,11.9,-1.81,-0.6,-2.98,-0.9,4.78,5.79,2.29,11.9,2.5,10.2,1.21,2.51,2.02
CCCN1CCC(c2ccc(Nc3nc(Nc4cc(F)ccc4C(N)=O)c4cc[nH]c4n3)c(OC)c2)CC1,35.8,8.19,8.86,60.7,81.3,-0.59,15.3,1.02,14.8,-9.2,73.4,2.15,7.76,2.84,4.59,46.4,92.8,5.57,44.3,1.74
O=C(O[C@H]1CN[C@H](C#Cc2cc3ncnc(Nc4ccc(Cc5ccccc5)cc4)c3s2)C1)N1CCOCC1,4.61,2.34,3.27,-0.61,2.78,3.84,7.75,-3.02,-2.02,-0.1,-3.86,-0.07,4.05,-0.43,2.3,0.66,5.45,0.74,0.96,1.4
CNC(=O)c1cncc(/C=C/c2ccccc2Cl)c1,22.8,2.22,7.21,-2.16,2.7,10.1,7.14,1.76,3.3,7.26,0.31,2.56,10.2,-0.85,4.09,2.57,27.7,0.2,5.7,-5.21
CCn1cc(-c2ccnc3[nH]ccc23)c(-c2cccc(NC(=O)Nc3ccc(OCc4ccccc4)cc3)c2)n1,11.9,-0.2,23.8,1.33,0.45,1.17,6.43,-1.11,-1.61,-1.9,-2.75,-0.28,0.98,-0.17,6.2,1.05,11.2,-0.68,2.63,-1.48
CCn1c(-c2nonc2N)nc2ccccc21,3.18,1.17,2.21,9.11,15.9,11.4,6.84,1.09,2.1,0.68,0.1,3.65,7.35,0.56,-0.01,2.77,4.19,1.12,2.47,3.39
CCn1c(-c2nonc2N)nc2c(C#CC(C)(C)O)nc(OC[C@H](N)c3ccccc3)cc21,41.3,4.34,-1.45,9.15,9.48,8.29,13.7,2.09,1.99,2.17,4.13,6.27,3.05,5.91,6.74,1.23,-4.26,0.7,3.88,0.42
NC(=O)c1sc(-n2cnc3ccc(C(F)(F)F)cc32)cc1OCc1ccccc1Br,11.1,4.35,5.41,3.4,9.36,1.66,10.1,-1.61,-2.09,-5.63,0.09,2.5,2.78,2.27,3.55,1.47,9.04,0.36,0.65,4.01
COc1ccc2[nH]c3c4[nH]c5ccc(OC)cc5c4c4c(c3c2c1)C(=O)NC4=O,67.3,6.28,16.9,55.8,79.1,-1.01,20.4,3.34,15.6,-7.81,10.5,6.89,31,1.36,5,63.6,89,5.57,16,3.47
CN1CCC(n2cnc(-c3ccc(F)cc3)c2-c2ccnc(N)n2)CC1,27.5,5.16,-2.05,2.9,15.1,1.96,10.6,1.38,0.46,2.67,-1.2,3.52,5.01,3.13,2.56,1.5,8.96,0.57,1.23,0.03
Nc1nc(-c2ccc(F)cc2)c(-c2ccc3ncccc3n2)s1,14,-8.7,7.82,4.44,15.8,-1.89,14.2,0.67,3.74,-1.32,0.4,4.57,6.46,1.26,4.32,4.65,6.8,1.85,3.57,4.1
c1ccc(COc2ccc(Nc3ncnc4ccc(-c5ccco5)cc34)cc2)cc1,1.21,4.01,7.76,2.59,3.28,0.54,1.64,0.68,0.99,-0.45,-0.46,1.31,3.25,2.64,3.4,1.53,5.09,-0.27,0.03,-2.34
CCn1c(-c2nonc2N)nc2c(C#CC(C)(C)O)ncc(OC3CCNCC3)c21,17.1,-2.24,0.48,7.34,6.9,7.32,11.4,0.02,1.37,2.08,1.12,5.92,3.33,4.81,7.95,1.33,0.26,0.61,1.17,2.16
COc1cc(N2CCN(C(C)C)CC2)ccc1Nc1nc(Nc2ccc(F)cc2C(N)=O)c2cc[nH]c2n1,16.6,0.61,-0.44,51.8,81.8,6.34,10.4,1.36,7.98,0.19,35.9,6.32,3.59,4.35,3.7,34.7,74.1,10.8,61.7,-1.19
CCc1nn2ncccc2c1-c1ccnc(NC2CC2)n1,6.92,6.26,6.01,4.86,5.32,6.38,7.08,1.77,1.02,0.63,2.4,3.41,4.89,4.14,6.65,1.41,5.48,1.22,2.89,0.51
Clc1ccc(-c2nn3ncccc3c2-c2ccnc(Nc3ccccc3)n2)cc1,42.2,-2.2,4.63,4.17,9.1,6.5,39.3,1.99,5.97,-4.66,2.04,2.78,15.2,3.84,18.5,-6.06,11.2,0.77,4.09,3.46
N#Cc1c(NC(=O)c2ccc(F)cc2)sc2c1CCCC2,7.62,1.04,2.12,0.38,4.13,4.79,1.56,-1.11,-0.62,-2.1,-0.64,1.75,1.25,1.49,2.44,-1.86,2.53,0.23,0.89,0.08
NS(=O)(=O)c1ccc(N/N=C2\C(=O)Nc3ccc4ncccc4c32)cc1,77.7,2.25,13.3,8.1,35.3,19.3,71.1,-0.11,3.96,-9.38,22.4,8.53,38.3,5.02,11.5,14.6,56.8,1.85,8.38,6.88
CCN(CC)S(=O)(=O)c1ccc(OC)c(Nc2ncc(-c3ccccc3)o2)c1,35.7,4,-1.9,1.91,19,9.87,56.4,1.97,3.53,0.84,-0.04,2.99,11.9,4.38,14,15.6,72.1,-0.01,1.62,4.25
